From the supplement of paper PMC10849652
The full data set covers some 7,900 targets. This sample favours those with a hit. About 0.6% of all pairs of compound and target were hits.

How the values were obtained:
Test in all cases: log2 fold change, soluble protein after heating vs DMSO (PISA); higher = thermal stabilisation; K562 cells, 10 uM, 30 min; active = over 0.2 and 3.5 SD of the protein, either way, in both replicates (recomputed)
bafetinib = compound: Cc1ccc(NC(=O)c2ccc(CN3CC[C@H](N(C)C)C3)c(C(F)(F)F)c2)cc1Nc1nccc(-c2cncnc2)n1 [bafetinib]
In short: (§1)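 For each measurement, 10 μM compound was applied for 30 min to K562 cells at 2×10^6 cells/mL. Aliquots were heated for 3 min across 48°C-58°C, pooled, and extracted in PBS with 0.5% NP-40 at 4°C; the supernatant after 21,000xg for 90 min was soluble protein. This was quantified by TMTpro 16plex LC-MS/MS with channel sums equalised, and thermal stability was reported relative to control samples from duplicates, on a log2 fold-change scale.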

[1] = compound: Cc1cccc(CC(=O)N2CCc3c2ccc(-c2cn(C)c4ncnc(N)c24)c3F)n1
In short: as §1

nilotinib = compound: Cc1cn(-c2cc(NC(=O)c3ccc(C)c(Nc4nccc(-c5cccnc5)n4)c3)cc(C(F)(F)F)c2)cn1 [nilotinib]
In short: as §1

[2] = compound: Cc1nc(Nc2n[nH]c3c2CN(C(=O)N[C@H](CN(C)C)c2ccccc2)C3(C)C)c2sccc2n1
In short: as §1

dasatinib = compound: Cc1nc(Nc2ncc(C(=O)Nc3c(C)cccc3Cl)s2)cc(N2CCN(CCO)CC2)n1 [dasatinib]
In short: as §1

[3] = compound: Cc1ncc(-c2ccnc(Nc3ccc(S(C)(=O)=O)cc3)n2)n1C(C)C
In short: as §1

[4] = compound: Cn1cc(-c2ccc3c(c2)CCN3C(=O)Cc2cccc(C(F)(F)F)c2)c2c(N)ncnc21
In short: as §1

[5] = compound: Cn1cc(-c2ccc3nnc(C(F)(F)c4ccc5ncccc5c4)n3n2)cn1
In short: as §1

tipifarnib = compound: Cn1cncc1[C@@](N)(c1ccc(Cl)cc1)c1ccc2c(c1)c(-c1cccc(Cl)c1)cc(=O)n2C [tipifarnib]
In short: as §1

mubritinib = compound: FC(F)(F)c1ccc(/C=C/c2nc(COc3ccc(CCCCn4ccnn4)cc3)co2)cc1 [mubritinib]
In short: as §1

Measured: log2 fold change

IFRD1 (UniProt O00458)
UniProt O00458, sequence (O00458 whole entry, looked up): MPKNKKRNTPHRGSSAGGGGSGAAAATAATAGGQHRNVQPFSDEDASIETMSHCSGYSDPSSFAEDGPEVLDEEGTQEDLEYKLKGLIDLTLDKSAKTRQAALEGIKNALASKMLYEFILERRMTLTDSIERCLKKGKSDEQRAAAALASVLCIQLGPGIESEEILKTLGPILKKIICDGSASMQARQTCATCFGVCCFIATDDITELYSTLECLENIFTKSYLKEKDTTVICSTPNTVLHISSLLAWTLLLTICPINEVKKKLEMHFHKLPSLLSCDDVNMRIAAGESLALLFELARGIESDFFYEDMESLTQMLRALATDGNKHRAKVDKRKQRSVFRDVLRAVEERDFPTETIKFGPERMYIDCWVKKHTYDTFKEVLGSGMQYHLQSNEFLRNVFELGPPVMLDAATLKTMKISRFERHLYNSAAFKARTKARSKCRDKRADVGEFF
inactive: bafetinib 0.118 | [1] -0.031 | nilotinib 0.165 | [2] 0.056 | dasatinib 0.071 | [3] 0.202 | [4] -0.011 | [5] -0.005 | tipifarnib 0.001 | mubritinib 0.1

FBXO3 (UniProt Q9UK99)
UniProt Q9UK99, sequence (Q9UK99 whole entry, looked up): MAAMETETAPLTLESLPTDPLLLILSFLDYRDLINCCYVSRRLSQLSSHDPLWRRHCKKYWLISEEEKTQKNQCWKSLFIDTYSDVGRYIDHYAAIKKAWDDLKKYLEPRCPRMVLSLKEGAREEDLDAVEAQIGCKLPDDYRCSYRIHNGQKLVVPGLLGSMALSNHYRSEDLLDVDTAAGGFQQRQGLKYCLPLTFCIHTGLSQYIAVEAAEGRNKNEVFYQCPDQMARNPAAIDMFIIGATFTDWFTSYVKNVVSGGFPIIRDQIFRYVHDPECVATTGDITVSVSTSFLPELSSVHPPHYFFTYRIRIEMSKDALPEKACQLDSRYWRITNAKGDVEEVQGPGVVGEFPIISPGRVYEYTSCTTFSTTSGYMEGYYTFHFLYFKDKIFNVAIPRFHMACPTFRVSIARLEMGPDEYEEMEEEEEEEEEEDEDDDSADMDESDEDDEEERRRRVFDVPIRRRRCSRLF
inactive: bafetinib -0.052 | [1] 0.06 | nilotinib -0.031 | [2] -0.024 | dasatinib -0.054 | [3] -0.006 | [4] 0.041 | [5] -0.035 | tipifarnib -0.007 | mubritinib 0.055

GTF2A2 (UniProt P52657)
inactive: bafetinib -0.032 | [1] -0.036 | nilotinib -0.025 | [2] 0.022 | dasatinib 0.047 | [3] -0.021 | [4] 0.056 | [5] 0.104 | tipifarnib -0.028 | mubritinib 0.008

GLA (UniProt P06280)
inactive: [1] -0.051 | nilotinib 0.021 | [2] -0.007 | dasatinib -0.039 | [3] -0.04 | [4] 0.005 | [5] 0.03 | tipifarnib 0.064 | mubritinib 0.035
active: bafetinib -0.529

HTATIP2 isoform 3 (UniProt Q9BUP3)
inactive: bafetinib -0.143 | [1] -0.016 | nilotinib 0.116 | [2] -0.056 | dasatinib -0.046 | [3] -0.002 | [4] 0.031 | [5] 0.067 | tipifarnib 0.106 | mubritinib -0.063

HPCAL1 (UniProt P37235)
inactive: bafetinib -0.09 | [1] 0.027 | nilotinib -0.076 | [2] 0.033 | dasatinib -0.031 | [3] -0.028 | [4] -0.011 | [5] 0.053 | tipifarnib -0.032 | mubritinib 0.016

H1FX (UniProt Q92522)
UniProt Q92522, sequence (Q92522 whole entry, looked up): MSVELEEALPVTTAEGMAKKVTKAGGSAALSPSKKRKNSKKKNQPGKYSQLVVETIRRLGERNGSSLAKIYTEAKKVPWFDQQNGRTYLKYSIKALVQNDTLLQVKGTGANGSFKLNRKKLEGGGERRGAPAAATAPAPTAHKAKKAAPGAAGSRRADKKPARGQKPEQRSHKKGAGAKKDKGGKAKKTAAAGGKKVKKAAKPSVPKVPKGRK
inactive: bafetinib 0.248 | [1] 0.048 | nilotinib 0.035 | [2] 0.079 | dasatinib 0.043 | [3] 0.039 | [4] -0.189 | [5] -0.113 | tipifarnib 0.126 | mubritinib -0.138

HDDC2 (UniProt Q7Z4H3)
UniProt Q7Z4H3, sequence (Q7Z4H3 whole entry, looked up): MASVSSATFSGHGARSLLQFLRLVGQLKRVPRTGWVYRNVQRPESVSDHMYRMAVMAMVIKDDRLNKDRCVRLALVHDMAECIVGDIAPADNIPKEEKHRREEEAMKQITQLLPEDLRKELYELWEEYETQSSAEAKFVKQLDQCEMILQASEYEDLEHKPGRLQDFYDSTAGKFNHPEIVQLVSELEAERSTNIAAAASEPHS
inactive: bafetinib -0.015 | [1] 0.039 | nilotinib 0.057 | [2] -0.005 | dasatinib -0.01 | [3] -0.003 | [4] 0.069 | [5] -0.008 | tipifarnib -0.091 | mubritinib 0.043

HIKESHI (UniProt Q53FT3)
inactive: bafetinib -0.003 | [1] 0.02 | nilotinib -0.062 | [2] 0.018 | dasatinib 0.079 | [3] 0.009 | [4] 0.043 | [5] 0.065 | tipifarnib -0.043 | mubritinib 0.025

GLUL (UniProt P15104)
UniProt P15104, sequence (P15104 whole entry, looked up): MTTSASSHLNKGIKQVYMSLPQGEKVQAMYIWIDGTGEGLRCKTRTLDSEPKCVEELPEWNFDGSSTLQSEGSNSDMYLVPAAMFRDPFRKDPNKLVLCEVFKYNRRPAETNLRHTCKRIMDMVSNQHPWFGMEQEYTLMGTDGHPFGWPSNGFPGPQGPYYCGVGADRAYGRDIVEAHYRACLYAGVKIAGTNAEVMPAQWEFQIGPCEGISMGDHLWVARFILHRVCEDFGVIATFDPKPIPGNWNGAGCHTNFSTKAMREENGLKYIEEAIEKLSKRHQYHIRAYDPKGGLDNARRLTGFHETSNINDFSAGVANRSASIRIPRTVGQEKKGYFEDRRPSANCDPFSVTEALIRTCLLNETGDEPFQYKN
inactive: bafetinib -0.027 | [1] -0.038 | nilotinib -0.061 | [2] 0.062 | dasatinib 0.015 | [3] -0.148 | [4] -0.035 | [5] -0.085 | tipifarnib 0.011 | mubritinib -0.112

FAM91A1 (UniProt Q658Y4)
inactive: bafetinib -0.01 | [1] 0.07 | nilotinib -0.007 | [2] 0.073 | dasatinib -0.048 | [3] 0.01 | [4] 0.021 | [5] -0.015 | tipifarnib -0.004 | mubritinib 0.052

HNRNPUL1 (UniProt Q9BUJ2)
inactive: bafetinib -0.011 | [1] -0.069 | nilotinib -0.032 | [2] -0.008 | dasatinib -0.061 | [3] 0.041 | [4] -0.03 | [5] -0.007 | tipifarnib 0.059
active: mubritinib -0.231

GCDH (UniProt Q92947)
inactive: bafetinib -0.047 | [1] 0.007 | nilotinib 0.002 | [2] 0.017 | dasatinib -0.059 | [3] -0.001 | [4] 0.08 | [5] -0.129 | tipifarnib -0.007 | mubritinib -0.028

HEXB (UniProt P07686)
active: bafetinib -0.468
inactive: [1] -0.04 | nilotinib 0.002 | [2] 0.032 | dasatinib 0.039 | [3] -0.024 | [4] 0.021 | [5] 0.01 | tipifarnib 0.026 | mubritinib 0.008

HOOK3 (UniProt Q86VS8)
inactive: bafetinib -0.047 | [1] 0.029 | nilotinib -0.088 | [2] -0.078 | dasatinib -0.07 | [3] 0.009 | [4] 0.002 | [5] -0.027 | tipifarnib -0.001 | mubritinib -0.024

GSTM4 (UniProt Q03013)
inactive: bafetinib 0.021 | [1] 0.002 | nilotinib 0.001 | [2] 0.088 | dasatinib 0 | [3] -0.018 | [4] 0.026 | [5] -0.141 | tipifarnib -0.023 | mubritinib -0.08

GBF1 (UniProt Q92538)
inactive: bafetinib 0.014 | [1] 0.081 | nilotinib -0.117 | [2] -0.109 | dasatinib -0.113 | [3] -0.001 | [4] -0.079 | [5] -0.049 | tipifarnib -0.15 | mubritinib 0.093

GINS2 (UniProt Q9Y248)
UniProt Q9Y248, sequence (Q9Y248 whole entry, looked up): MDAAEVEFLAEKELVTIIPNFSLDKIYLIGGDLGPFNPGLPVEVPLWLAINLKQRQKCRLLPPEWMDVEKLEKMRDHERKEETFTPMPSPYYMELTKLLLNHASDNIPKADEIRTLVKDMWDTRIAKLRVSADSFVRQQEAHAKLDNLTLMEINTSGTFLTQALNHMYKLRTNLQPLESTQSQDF
inactive: bafetinib -0.025 | [1] 0.106 | nilotinib -0.024 | [2] -0.031 | dasatinib -0.265 | [3] 0.03 | [4] -0.057 | [5] -0.111 | tipifarnib -0.064 | mubritinib 0.03

GSTT1 (UniProt P30711)
UniProt P30711, sequence (P30711 whole entry, looked up): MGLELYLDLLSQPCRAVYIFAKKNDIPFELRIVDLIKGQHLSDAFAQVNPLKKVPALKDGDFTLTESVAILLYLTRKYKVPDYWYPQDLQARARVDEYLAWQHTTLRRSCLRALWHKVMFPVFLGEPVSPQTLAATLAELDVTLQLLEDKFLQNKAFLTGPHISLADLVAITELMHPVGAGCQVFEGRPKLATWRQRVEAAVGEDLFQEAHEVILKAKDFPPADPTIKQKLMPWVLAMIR
inactive: bafetinib -0.019 | [1] -0.144 | nilotinib 0.056 | [2] -0.019 | dasatinib 0.143 | [3] -0.033 | [4] 0.014 | [5] 0.043 | tipifarnib -0.065 | mubritinib 0.012

GNAI3 (UniProt P08754)
UniProt P08754, sequence (P08754 whole entry, looked up): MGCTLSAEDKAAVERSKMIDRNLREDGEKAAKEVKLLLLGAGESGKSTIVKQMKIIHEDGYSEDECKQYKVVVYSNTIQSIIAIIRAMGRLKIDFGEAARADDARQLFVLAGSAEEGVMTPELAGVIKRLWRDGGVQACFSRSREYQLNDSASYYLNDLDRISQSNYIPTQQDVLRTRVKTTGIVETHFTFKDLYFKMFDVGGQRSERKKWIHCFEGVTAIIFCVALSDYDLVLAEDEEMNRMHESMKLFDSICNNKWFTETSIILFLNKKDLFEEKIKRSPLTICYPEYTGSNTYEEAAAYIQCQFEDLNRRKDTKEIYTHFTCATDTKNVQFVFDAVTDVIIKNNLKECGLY
inactive: bafetinib 0.066 | [1] 0.033 | nilotinib 0.185 | [2] 0.008 | dasatinib 0.086 | [3] -0.004 | [4] -0.017 | [5] 0.018 | tipifarnib -0.008 | mubritinib -0.032

FDPS (UniProt P14324)
UniProt P14324, sequence (P14324 whole entry, looked up): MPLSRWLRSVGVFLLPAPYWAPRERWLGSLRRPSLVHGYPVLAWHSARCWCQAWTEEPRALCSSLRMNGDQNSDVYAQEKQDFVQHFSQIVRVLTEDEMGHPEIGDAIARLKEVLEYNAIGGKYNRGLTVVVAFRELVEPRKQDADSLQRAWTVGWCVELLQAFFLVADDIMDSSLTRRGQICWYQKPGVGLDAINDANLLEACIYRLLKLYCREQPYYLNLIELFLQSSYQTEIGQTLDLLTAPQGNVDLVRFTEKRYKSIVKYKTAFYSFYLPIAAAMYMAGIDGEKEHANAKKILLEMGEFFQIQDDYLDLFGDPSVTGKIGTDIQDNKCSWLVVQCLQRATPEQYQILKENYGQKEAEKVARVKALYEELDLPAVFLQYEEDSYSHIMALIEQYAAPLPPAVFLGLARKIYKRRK
inactive: bafetinib 0.057 | [1] 0.204 | nilotinib -0.156 | [2] 0.035 | dasatinib -0.392 | [3] -0.027 | [4] 0.209 | [5] 0.441 | tipifarnib -0.258 | mubritinib 0.39

HNRNPF (UniProt P52597)
UniProt P52597, sequence (P52597 whole entry, looked up): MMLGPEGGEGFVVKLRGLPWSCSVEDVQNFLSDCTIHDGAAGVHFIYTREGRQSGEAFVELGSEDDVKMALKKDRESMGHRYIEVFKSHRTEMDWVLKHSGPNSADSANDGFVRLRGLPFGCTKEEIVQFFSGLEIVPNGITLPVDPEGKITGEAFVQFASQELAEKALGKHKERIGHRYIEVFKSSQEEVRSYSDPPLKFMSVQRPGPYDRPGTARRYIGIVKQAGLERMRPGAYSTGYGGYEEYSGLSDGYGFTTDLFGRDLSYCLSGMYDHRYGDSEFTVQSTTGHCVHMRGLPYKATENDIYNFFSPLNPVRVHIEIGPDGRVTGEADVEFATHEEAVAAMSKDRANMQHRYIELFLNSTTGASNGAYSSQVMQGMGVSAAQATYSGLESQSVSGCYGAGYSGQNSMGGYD
inactive: bafetinib -0.013 | [1] 0.056 | nilotinib -0.106 | [2] -0.178 | dasatinib -0.15 | [3] -0.066 | [4] 0.024 | [5] -0.057 | tipifarnib -0.051 | mubritinib -0.022

HSD17B12 (UniProt Q53GQ0)
UniProt Q53GQ0, sequence (Q53GQ0 whole entry, looked up): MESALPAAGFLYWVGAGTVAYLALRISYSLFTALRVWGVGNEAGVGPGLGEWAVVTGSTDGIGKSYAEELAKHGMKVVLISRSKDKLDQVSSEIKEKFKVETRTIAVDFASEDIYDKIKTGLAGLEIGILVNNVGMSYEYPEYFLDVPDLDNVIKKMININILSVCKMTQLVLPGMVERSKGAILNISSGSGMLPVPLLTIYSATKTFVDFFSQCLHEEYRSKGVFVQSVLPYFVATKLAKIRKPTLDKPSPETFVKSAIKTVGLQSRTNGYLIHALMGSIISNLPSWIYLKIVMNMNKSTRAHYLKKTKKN
inactive: bafetinib 0.067 | [1] -0.039 | nilotinib 0.184 | [2] -0.039 | dasatinib -0.095 | [3] 0.002 | [4] 0.092 | [5] -0.02 | tipifarnib 0.089 | mubritinib -0.018

GEMIN6 (UniProt Q8WXD5)
UniProt Q8WXD5, sequence (Q8WXD5 whole entry, looked up): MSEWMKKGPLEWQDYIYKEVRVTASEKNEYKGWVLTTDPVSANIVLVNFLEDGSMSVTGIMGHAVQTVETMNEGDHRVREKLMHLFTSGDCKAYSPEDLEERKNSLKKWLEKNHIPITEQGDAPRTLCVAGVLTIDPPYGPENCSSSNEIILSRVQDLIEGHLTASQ
inactive: bafetinib -0.011 | [1] -0.042 | nilotinib 0.004 | [2] 0.015 | dasatinib -0.024 | [3] -0.022 | [4] 0.018 | tipifarnib -0.002 | mubritinib 0.067
active: [5] 0.306

HBZ (UniProt P02008)
UniProt P02008, sequence (P02008 whole entry, looked up): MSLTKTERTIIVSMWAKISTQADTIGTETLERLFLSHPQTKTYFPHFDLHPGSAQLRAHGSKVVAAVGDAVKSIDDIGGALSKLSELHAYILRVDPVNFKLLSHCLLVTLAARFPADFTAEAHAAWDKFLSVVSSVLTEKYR
inactive: bafetinib -0.013 | [1] 0.037 | nilotinib 0.018 | [2] 0.011 | dasatinib 0.073 | [3] -0.008 | [4] 0.137 | [5] 0.282 | tipifarnib -0.183 | mubritinib 0.049

HAX1 (UniProt O00165)
inactive: bafetinib -0.103 | [1] 0.029 | nilotinib -0.113 | [2] -0.174 | dasatinib -0.044 | [3] 0.069 | [4] -0.028 | [5] -0.068 | tipifarnib -0.112 | mubritinib 0.001

IFT80 isoform 3 (UniProt Q9P2H3)
inactive: bafetinib -0.127 | [1] 0.077 | nilotinib -0.059 | [2] -0.02 | dasatinib -0.148 | [3] 0.114 | [4] 0.036 | [5] 0.039 | tipifarnib -0.07 | mubritinib 0.17

HMGCR isoform 3 (UniProt P04035)
UniProt P04035, sequence (P04035 whole entry, looked up): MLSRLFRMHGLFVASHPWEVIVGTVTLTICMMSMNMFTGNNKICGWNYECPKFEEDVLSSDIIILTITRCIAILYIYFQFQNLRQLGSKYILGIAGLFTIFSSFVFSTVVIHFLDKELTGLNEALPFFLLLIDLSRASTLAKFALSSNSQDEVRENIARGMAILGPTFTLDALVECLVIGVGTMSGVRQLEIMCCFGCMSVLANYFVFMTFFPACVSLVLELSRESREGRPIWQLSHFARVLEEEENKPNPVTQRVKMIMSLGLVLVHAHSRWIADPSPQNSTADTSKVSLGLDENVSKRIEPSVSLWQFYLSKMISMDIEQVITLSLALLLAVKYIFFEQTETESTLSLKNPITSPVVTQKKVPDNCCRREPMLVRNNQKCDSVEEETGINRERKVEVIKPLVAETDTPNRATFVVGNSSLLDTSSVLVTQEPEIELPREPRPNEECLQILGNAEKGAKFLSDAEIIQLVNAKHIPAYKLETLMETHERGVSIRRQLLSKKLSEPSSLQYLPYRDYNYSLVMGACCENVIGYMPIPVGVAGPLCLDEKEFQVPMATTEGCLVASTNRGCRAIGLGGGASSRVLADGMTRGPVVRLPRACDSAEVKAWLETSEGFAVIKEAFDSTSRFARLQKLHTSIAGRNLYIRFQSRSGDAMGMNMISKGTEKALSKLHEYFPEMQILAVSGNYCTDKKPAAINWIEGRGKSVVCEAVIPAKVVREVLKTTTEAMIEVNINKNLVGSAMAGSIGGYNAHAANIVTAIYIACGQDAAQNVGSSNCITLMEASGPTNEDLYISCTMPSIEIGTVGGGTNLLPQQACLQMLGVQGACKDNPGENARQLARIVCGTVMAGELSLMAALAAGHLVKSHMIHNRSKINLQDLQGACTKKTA
inactive: bafetinib 0.008 | [1] 0.016 | nilotinib -0.241 | [2] 0.015 | dasatinib -0.027 | [3] -0.087 | [4] -0.023 | [5] -0.062 | tipifarnib -0.021 | mubritinib 0.1
